Drawing on PubChem BioAssay (EPA / NIEHS), this text covers outcome and AC50 for 15 compounds.

Assay [1] has as its target Glucocorticoid receptor (Homo sapiens) (UniProt P04150). The assay can be described thus: ATG_GR_TRANS: Attagene TRANS-FACTORIAL HepG2 Assay for human Glucocorticoid Receptor (GR) (AID 2282978).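 Further: activators score as hits since higher reporter transcript over DMSO is fitted.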 The following applies: HepG2 Attagene TRANS GR reporter, mRNA transcription. A digest of the protocol: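 Transient MRTU transfection of HepG2 (GAL4-UAS reporters, exogenous NR-GAL4 chimeras), 24 h dosing. Readout: reporter transcript via RT-PCR + capillary electrophoresis fluorescence. Positive direction vs DMSO baseline.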

In assay [2] the target is Oxysterols receptor LXR-alpha (Homo sapiens) (UniProt Q13133). Kind of assay: ATG_LXRa_TRANS: Attagene TRANS-FACTORIAL HepG2 Assay for human Liver X Receptor alpha (LXRa) (AID 2282980). The following applies: HepG2 Attagene TRANS reporter, LXRa transactivation. A digest of the protocol:
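Chemical-induced reporter mRNA measured by RT-PCR with fluorescent labelling and capillary electrophoresis after 24 h dosing of transiently transfected HepG2 cells expressing exogenous NR-Gal4 chimeras; increases scored against DMSO baseline.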

In assay [3] the target is Transcriptional activator Myb (Homo sapiens) (UniProt P10242). The assay can be described thus: ATG_Myb_CIS: Attagene CIS-FACTORIAL HepG2 Assay for human Myeloblastosis (Myb) Proto-Oncogene Transcription Factor (AID 2282986; active means hit-call score of the fitted dose curve at least 0.9, where 1 is the maximum; inactive means score below 0.9). The following applies: HepG2 Attagene CIS-FACTORIAL Myb reporter transcription; actives raise or lower the signal. In outline: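 HepG2, transient MRTU transfection (cis-element promoters, endogenous TF activity), 24 h compound exposure. Readout: reporter mRNA via RT-PCR, 6-FAM labeling, HpaI digest, capillary electrophoresis. Gain/loss fit vs DMSO.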

In assay [4] the target is Oxysterols receptor LXR-beta (Homo sapiens) (UniProt P55055). The assay can be described thus: ATG_LXRb_TRANS: Attagene TRANS-FACTORIAL HepG2 Assay for human Liver X Receptor beta (LXRb) (AID 2282981). The following applies: HepG2 Attagene TRANS GAL4-LXRb reporter, mRNA. A digest of the protocol:
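After 24 h of chemical treatment, transfected HepG2 cells yield total RNA; reporter cDNA is PCR-amplified, FAM-labelled, HpaI-cut and run on capillary electrophoresis. Signal reflects chimeric LXRb-Gal4 activity on GAL4-UAS reporters.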

Assay [5] concerns the target Nuclear receptor subfamily 4 group A member 2 (Homo sapiens) (UniProt P43354). The assay can be described thus: ATG_NURR1_TRANS: Attagene TRANS-FACTORIAL HepG2 Assay for human Nuclear Receptor Related Protein 1 (NURR1) (AID 2282985). The following applies: HepG2 Attagene TRANS reporter, mRNA readout. A digest of the protocol: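 Measures transcriptional activation by an exogenous NR-Gal4 chimera in transfected HepG2 liver cells. After 24 h, reporter RNA is reverse-transcribed, amplified and resolved by capillary electrophoresis; DMSO defines baseline.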

In assay [6] the target is Bile acid receptor (Homo sapiens) (UniProt Q96RI1). The assay can be described thus: ATG_FXR_TRANS: Attagene TRANS-FACTORIAL HepG2 Assay for Farnesoid X Receptor (FXR) (AID 2282979).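 Further: hits raise reporter mRNA above DMSO so AC50 marks FXR activation.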 The following applies: HepG2 Attagene TRANS FXR-GAL4 reporter transcription. In outline: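 Reporter transcripts from transfected HepG2 cells were measured 24 h after dosing, using RT-PCR with capillary electrophoresis of 6-FAM-labelled fragments. The read-out reflects activity of exogenous FXR-Gal4 chimera on GAL4-UAS units, with induction relative to DMSO.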

A short description of assay [7]: ATG_M_32_TRANS: Attagene TRANS-FACTORIAL HepG2 Assay for M32 Transcription Factor (Internal Marker) (AID 2282984).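 Further: transcript level of a background control reporter unit measured by RT-PCR and capillary electrophoresis.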 The following applies: HepG2 Attagene TRANS M32 internal marker reporter. A digest of the protocol:
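Cell-based TRANS-format assay in HepG2: exogenous chimeric GAL4 reporter units transiently expressed, compounds applied 24 h. Reporter mRNA detected by RT-PCR plus capillary electrophoresis; this readout is an internal background marker.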

A short description of assay [8]: ATG_M_06_TRANS: Attagene TRANS-FACTORIAL HepG2 Assay for M06 Transcription Factor (Internal Marker) (AID 2282983). The following applies: HepG2 Attagene TRANS M06 internal marker reporter. A digest of the protocol: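 Background-control reporter readout: after 24 h chemical exposure of transiently transfected HepG2 (GAL4-UAS reporter units), mRNA quantified by RT-PCR with fluorescent labeling and capillary electrophoresis. Gain-of-signal fitting against DMSO baseline.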

Assay [9] concerns the target Hepatocyte nuclear factor 4-alpha (Homo sapiens) (UniProt P41235). Kind of assay: ATG_HNF4a_TRANS: Attagene TRANS-FACTORIAL HepG2 Assay for human Hepatocyte Nuclear Factor 4 alpha (HNF4a) (AID 2282982). The following applies: HepG2 HNF4a transactivation reporter, mRNA readout. A digest of the protocol:
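Multiplexed reporter assay: transfected HepG2, 24 h exposure, total RNA → oligo(dT) RT → PCR → 6-FAM extension → HpaI digest → CE fluorescence. DMSO = negative control.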

Records with an inconclusive call do not appear. Activity calls are given as the source filed them. How the source made its calls, unless noted: active means hit-call score of the fitted dose curve at least 0.9, where 1 is the maximum; inconclusive means response in the unintended direction; inactive means score below 0.9.

Sequence of Transcriptional activator Myb (Homo sapiens) (P10242 whole entry, looked up): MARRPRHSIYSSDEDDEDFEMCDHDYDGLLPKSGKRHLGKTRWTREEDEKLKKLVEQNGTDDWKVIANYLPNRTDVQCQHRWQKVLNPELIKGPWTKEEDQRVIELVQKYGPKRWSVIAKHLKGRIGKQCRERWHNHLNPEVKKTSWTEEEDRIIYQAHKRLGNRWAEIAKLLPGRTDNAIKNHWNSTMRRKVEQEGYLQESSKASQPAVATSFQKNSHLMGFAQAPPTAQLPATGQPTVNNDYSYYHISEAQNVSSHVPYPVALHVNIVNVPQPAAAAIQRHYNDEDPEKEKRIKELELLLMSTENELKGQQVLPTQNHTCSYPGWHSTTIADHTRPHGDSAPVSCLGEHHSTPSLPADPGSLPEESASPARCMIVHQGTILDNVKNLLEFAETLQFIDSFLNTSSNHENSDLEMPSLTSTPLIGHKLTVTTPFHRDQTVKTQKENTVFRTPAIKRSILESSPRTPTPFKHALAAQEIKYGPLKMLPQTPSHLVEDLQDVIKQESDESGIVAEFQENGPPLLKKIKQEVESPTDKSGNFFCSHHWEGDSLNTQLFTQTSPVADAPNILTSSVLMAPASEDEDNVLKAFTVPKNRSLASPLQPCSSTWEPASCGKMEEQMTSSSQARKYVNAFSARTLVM
Sequence of Glucocorticoid receptor (Homo sapiens) (P04150 whole entry, looked up, the tested form may be a part): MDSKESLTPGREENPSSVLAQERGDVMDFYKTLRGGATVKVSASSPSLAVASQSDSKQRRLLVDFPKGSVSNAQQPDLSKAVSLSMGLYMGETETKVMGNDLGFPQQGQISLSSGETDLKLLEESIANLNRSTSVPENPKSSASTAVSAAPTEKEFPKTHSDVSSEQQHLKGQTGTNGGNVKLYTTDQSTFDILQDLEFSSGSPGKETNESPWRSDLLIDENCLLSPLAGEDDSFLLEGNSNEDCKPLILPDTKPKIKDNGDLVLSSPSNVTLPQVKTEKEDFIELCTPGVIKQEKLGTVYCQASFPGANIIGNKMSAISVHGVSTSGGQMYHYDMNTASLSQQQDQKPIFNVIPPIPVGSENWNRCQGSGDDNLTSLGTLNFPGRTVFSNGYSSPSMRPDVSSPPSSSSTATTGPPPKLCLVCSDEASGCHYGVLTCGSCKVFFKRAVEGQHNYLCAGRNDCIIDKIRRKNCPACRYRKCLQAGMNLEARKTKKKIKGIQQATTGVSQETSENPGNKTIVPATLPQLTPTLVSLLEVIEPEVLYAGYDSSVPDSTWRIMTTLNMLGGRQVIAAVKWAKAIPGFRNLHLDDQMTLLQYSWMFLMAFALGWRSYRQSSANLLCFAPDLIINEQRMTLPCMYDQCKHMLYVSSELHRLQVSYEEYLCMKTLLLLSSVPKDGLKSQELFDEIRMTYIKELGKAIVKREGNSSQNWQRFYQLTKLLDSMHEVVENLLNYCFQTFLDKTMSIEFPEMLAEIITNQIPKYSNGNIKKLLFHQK
Sequence of Nuclear receptor subfamily 4 group A member 2 (Homo sapiens) (P43354 whole entry, looked up, the tested form may be a part): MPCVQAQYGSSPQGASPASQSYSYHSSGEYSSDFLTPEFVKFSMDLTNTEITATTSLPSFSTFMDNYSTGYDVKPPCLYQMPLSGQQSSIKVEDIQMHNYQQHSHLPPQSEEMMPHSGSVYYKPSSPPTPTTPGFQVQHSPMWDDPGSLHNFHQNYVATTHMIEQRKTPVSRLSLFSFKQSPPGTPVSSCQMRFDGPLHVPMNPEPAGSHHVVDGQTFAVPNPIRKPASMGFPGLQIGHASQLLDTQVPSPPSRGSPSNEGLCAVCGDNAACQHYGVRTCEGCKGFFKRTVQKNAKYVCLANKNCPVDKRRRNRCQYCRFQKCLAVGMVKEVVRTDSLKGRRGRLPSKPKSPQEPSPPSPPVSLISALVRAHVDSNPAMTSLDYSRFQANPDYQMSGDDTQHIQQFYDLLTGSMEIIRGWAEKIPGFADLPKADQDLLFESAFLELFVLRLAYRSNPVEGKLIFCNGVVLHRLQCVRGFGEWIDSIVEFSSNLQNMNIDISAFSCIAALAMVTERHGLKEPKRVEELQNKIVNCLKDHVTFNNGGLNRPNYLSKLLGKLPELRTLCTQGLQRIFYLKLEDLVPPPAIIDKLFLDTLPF
Sequence of Oxysterols receptor LXR-alpha (Homo sapiens) (Q13133 whole entry, looked up, the tested form may be a part): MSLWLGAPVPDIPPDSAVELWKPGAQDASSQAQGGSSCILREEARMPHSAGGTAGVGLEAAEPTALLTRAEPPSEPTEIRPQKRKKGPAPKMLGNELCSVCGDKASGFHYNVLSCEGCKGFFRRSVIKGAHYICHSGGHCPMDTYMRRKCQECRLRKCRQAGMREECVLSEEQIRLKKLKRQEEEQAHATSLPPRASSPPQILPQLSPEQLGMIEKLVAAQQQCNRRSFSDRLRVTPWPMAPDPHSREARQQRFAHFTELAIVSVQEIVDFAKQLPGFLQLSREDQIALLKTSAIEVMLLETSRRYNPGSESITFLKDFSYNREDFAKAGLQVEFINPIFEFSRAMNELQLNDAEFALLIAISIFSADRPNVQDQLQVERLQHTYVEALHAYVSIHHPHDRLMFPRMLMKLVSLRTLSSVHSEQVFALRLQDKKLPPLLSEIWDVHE
Sequence of Bile acid receptor (Homo sapiens) (Q96RI1 whole entry, looked up, the tested form may be a part): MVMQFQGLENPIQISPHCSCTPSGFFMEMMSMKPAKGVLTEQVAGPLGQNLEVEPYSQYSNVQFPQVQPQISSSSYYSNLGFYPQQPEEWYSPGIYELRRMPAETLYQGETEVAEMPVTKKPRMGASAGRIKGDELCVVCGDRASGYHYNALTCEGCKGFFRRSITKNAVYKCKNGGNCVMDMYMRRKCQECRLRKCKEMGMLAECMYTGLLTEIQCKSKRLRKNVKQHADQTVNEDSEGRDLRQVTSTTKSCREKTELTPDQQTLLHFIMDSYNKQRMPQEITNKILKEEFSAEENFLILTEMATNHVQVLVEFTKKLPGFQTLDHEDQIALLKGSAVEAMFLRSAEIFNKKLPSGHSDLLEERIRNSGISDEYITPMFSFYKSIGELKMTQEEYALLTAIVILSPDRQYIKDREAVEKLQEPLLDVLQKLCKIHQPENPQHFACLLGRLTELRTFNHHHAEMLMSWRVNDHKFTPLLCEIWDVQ
Sequence of Oxysterols receptor LXR-beta (Homo sapiens) (P55055 whole entry, looked up, the tested form may be a part): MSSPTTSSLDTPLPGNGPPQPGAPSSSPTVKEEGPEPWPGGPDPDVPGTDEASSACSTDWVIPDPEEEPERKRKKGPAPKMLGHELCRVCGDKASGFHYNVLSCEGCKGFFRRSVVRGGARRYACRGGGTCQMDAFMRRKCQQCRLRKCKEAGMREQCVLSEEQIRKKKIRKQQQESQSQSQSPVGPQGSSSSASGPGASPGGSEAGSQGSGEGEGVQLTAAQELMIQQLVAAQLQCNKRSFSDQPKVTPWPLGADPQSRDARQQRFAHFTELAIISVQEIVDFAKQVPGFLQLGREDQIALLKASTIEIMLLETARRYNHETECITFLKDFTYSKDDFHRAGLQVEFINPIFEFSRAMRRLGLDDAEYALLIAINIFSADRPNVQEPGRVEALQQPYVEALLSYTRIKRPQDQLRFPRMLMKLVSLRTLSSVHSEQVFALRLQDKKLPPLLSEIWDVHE
Sequence of Hepatocyte nuclear factor 4-alpha (Homo sapiens) (P41235 whole entry, looked up): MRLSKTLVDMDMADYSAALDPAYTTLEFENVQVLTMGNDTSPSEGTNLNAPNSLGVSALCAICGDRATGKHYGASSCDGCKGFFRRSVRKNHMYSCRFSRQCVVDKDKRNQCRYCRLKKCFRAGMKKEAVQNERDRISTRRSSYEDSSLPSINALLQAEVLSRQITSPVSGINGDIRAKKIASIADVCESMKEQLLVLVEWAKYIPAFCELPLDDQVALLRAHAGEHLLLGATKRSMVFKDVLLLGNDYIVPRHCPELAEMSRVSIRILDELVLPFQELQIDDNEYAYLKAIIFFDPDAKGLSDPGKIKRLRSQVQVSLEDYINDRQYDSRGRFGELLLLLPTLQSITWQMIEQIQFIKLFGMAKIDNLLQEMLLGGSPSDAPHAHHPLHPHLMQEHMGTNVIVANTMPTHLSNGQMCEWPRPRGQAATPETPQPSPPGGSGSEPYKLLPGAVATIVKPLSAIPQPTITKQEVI

Regarding `CC(C)C(=O)OCCOc1ccccc1`, the outcome in assay [1], in assay [2] and in [3] was inactive.

Turning to `CC(=O)CCC1=C(C)CCCC1(C)C`, the result in assay [1], in assay [2], in [4], in assay [5] and in assay [3] was inactive.

As to `CCCCCCCCCCCC(=O)OCC`, the result in [1], in assay [2], in [4], in [5] and in assay [3] was inactive.

`CCC(C)C(=O)OC` (centres undefined): the compound was classed as inactive in [1], in assay [6], in [7] and in assay [3].

A word on the AC50: it is the midpoint of the concentration-response curve, whichever way the signal moves. On to `CC(C)c1cc(C(C)C)cc(C(C)C)c1`, for which the compound was classed as inactive in [1], in assay [2], in assay [4] and in [7]. Also, the AC50 in [5] was 7.9 µM (active); in assay [3], 176 µM (active).

With `CC(=O)OCC=C(C)C`, the result in [1], in assay [2], in assay [8], in assay [7] and in assay [3] was inactive.

In the case of `Oc1ccc(-c2ccccc2)c(Cl)c1`, the call in assay [1], in assay [2] and in assay [3] was inactive.

For the compound `C=CCNCC=C`, the result in assay [1], in [2], in assay [7] and in assay [3] was inactive.

With `CCCCC(C=O)CC` (centres undefined), the outcome in assay [1], in assay [6], in assay [7] and in assay [3] was inactive.

`COC(C=C(C)CCC=C(C)C)OC`: the call in assay [1], in [6], in assay [7] and in assay [3] was inactive.

`CCCCCCCCCC(C)=O`: the compound was classed as inactive in [1], in assay [2], in assay [7], in assay [5] and in [3].

Regarding `CC(C)=CCCC(C)=CC#N`, the result in assay [1], in assay [2], in assay [8], in [7], in [5] and in [3] was inactive.

In the case of `Nc1nc(N)nc(-c2ccccc2)n1`, the compound was classed as inactive in assay [1], in assay [2], in [9], in [8], in assay [7] and in [5]. Further, in [3], the call was inactive.

In the case of `Cc1cccc(C(C)(C)C)c1O`, the compound was classed as inactive in assay [1], in assay [2], in assay [9], in assay [8], in assay [7] and in assay [5]. Besides, the call in assay [3] was inactive.

On to `COc1ccc(-c2coc3cc(O)cc(O)c3c2=O)cc1`, for which the compound was classed as inactive in assay [1], in [2], in assay [4], in assay [8], in [7] and in assay [3].
